According to PubChem BioAssay AID743172 (National Center for Advancing Translational Sciences (NCATS), 2013):
Several values for one entry are separate records, joined by “and”; a condition that tells them apart may be missing. Identical values can stand only once. Results filed as inconclusive are left out. Activity calls are given as the source filed them. The call rests on the fitted dose curve; in most records, active means well fitted activation curve with a large enough effect; inconclusive means small, poorly fitted or top-dose-only effect; inactive means no such curve, though single readings can be large or run the other way.

Test: Extended Characterization of HPGD Inhibitors: PGE2 Assay in LNCaP Cells
Conditions: PGE2 HTRF level, 16 h; series mostly up to 100 µM
Text: The central role of HPGD is to inactivate prostaglandins such as prostaglandin E2 (PGE2) or prostaglandin D2 (PGD2). These prostaglandins are involved in a number of processes, including inflammation, differentiation, and cellular signaling, which makes HPGD an important target for pharmacological intervention. A number of prostaglandins of particular biological interest have been identified as substrates of HPGD. […] Over-production of PGE2 has been reported to promote tumor-associated neovascularization, cell proliferation, and tumor growth. […] In this orthogonal assay, we set out to measure if compounds were able to increase PGE2 production NIH Chemical Genomics Center [NCGC] NIH Molecular Libraries Probe Centers Network [MLPCN] MLPCN Grant: MH084681 Assay Submitter (PI): Structural Genomics Consortium
A549 cells, LNCaP cells or media were dispensed in 384-well plates (ProxiPlate-384 Plus, PerkinElmer, Shelton, CT) at 5,000 cells/9.9 uL/well using a CappAero384 multichannel pipette (Odense, Denmark). Separately on the plate, 10 uL of PGE2 calibration standards at a starting assay concentration of 5,000 pg/mL (1:2 dilution, 12-points, n = 1, prepared in media, Cisbio, Bedford, MA) were dispensed. Compounds (100 nL, final concentration range from 41.9 nM to 100 uM) were transferred using an ATS Acoustic Liquid Dispenser (EDC Biosystems, Fremont, CA). After being mixed using an automated liquid handler (CyBio, Jena, Germany), samples were incubated (37 deg C, 5% CO2, under a humidified atmosphere) for 16 hours. PGE2 labeled conjugates were added to each well, first 5 uL of PGE2-d2, followed by 5 uL of anti-PGE2-cryptate, centrifuged (1,500 rpm, 15 sec) and incubated (RT, protected from light) for 5 hours. Time-resolved fluorescence intensity (320 nm excitation, 615 and 665 nm emission) was measured using an Envision plate reader (PerkinElmer). Data was expressed as the ratio of 665 nm/615 nm emissions. Concentration (pg/mL) of samples were calculated from a 4-parameter logistic calibration curves of the PGE2 standards.

Potency, inactive:
N#Cc1ccccc1CNc1nc2ncc(Br)cc2[nH]1
Cc1cccc(-n2cnc3cc(C(=O)NC(C)(C)C)ccc32)c1
FC(F)(F)c1ccc(-c2nc(-c3nnc4n3CCCCC4)c(C(F)(F)F)o2)cc1
Cc1cccc(-n2cnc3cc(C(=O)N4CCC(C#N)CC4)ccc32)c1

Potency, active:
N#Cc1cccc(CSc2nc3ncc(Br)cc3[nH]2)c1 35.2 µM
Cc1cccc(-n2cnc3cc(C(=O)N4CCCC(C(F)(F)F)C4)ccc32)c1 (stereo not given) 1.76 µM
O=[N+]([O-])c1ccc(CSc2nc3ncc(Br)cc3[nH]2)cc1 2.22 µM
N#Cc1ccccc1CSc1nc2ncc(Br)cc2[nH]1 35.2 µM
Clc1ccccc1CSc1nc2ncc(Br)cc2[nH]1 44.3 µM
Cc1cc(-c2nnc3n2CCCCC3)c(C)n1-c1ccc(F)cc1 3.52 µM
Brc1cnc2nc(SCc3ccccc3)[nH]c2c1 44.3 µM
Cc1cccc(-n2cnc3cc(C(=O)N4CCCC4)ccc32)c1 55.8 µM
Cc1ccc(-n2cnc3cc(C(=O)N4CCCCC4)ccc32)cc1 0.443 µM
FC(F)(F)c1cccc(CSc2nc3ncc(Br)cc3[nH]2)c1 35.2 µM
Brc1cnc2nc(SCc3ccccn3)[nH]c2c1 11.1 µM
Cc1ccc(-n2c(C)cc(-c3nnc4n3CCCCC4)c2C)cc1 0.702 µM
Clc1ccc(CSc2nc3ncc(Br)cc3[nH]2)cc1 14 µM
Cc1cc(-c2nnc3n2CCCCC3)c(C)n1-c1ccc(C(F)(F)F)cc1 3.52 µM
O=[N+]([O-])c1ccccc1CSc1nc2ncc(Br)cc2[nH]1 0.352 µM
CC(C)(C)c1ccc(-n2cnc3cc(C(=O)N4CCCCC4)ccc32)cc1 4.43 µM
Cc1ccccc1CSc1nc2ncc(Br)cc2[nH]1 22.2 µM
Cc1cc(-c2nnc3n2CCCC3)c(C)n1-c1ccccc1 7.03 µM
Cc1cc(-c2nnc3n2CCCCC3)c(C)n1-c1cccc2ccccc12 884 nM and 1.76 µM
CC(C)c1cccc(-n2cnc3cc(C(=O)N4CCCCC4)ccc32)c1 2.8 µM
COc1cccc(-n2cnc3cc(C(=O)N4CCCCC4)ccc32)c1 0.28 µM
Cc1cc(-c2nnc3n2CCCCC3)c(C)n1-c1ccc([N+](=O)[O-])cc1 2.22 µM
Cc1cc(-c2nnc3n2CCCCC3)c(C)n1-c1ccc(Cl)c(Cl)c1 0.352 µM
COc1ccc(-n2cnc3cc(C(=O)N4CCCCC4)ccc32)cc1 0.884 µM
Brc1cnc2nc(SCc3cccnc3)[nH]c2c1 7.03 µM
COc1ccc(CSc2nc3ncc(Br)cc3[nH]2)cc1F 22.2 µM
Brc1cnc2nc(SCc3ccncc3)[nH]c2c1 4.43 µM
CCCCn1cnc2cc(C(=O)N3CCCCC3)ccc21 4.43 µM
Cc1cccc(-n2cnc3cc(C(=O)N4CCCCC4)ccc32)c1 702 nM and 884 nM
N#Cc1ccc(CSc2nc3ncc(Br)cc3[nH]2)cc1 22.2 µM
O=C(c1ccc2c(c1)ncn2-c1ccccc1)N1CCCCC1 0.28 µM
Cc1cccc(-n2cnc3cc(C(=O)N4CCCCCC4)ccc32)c1 1.76 µM
CC(C)(C)n1cnc2cc(C(=O)N3CCCCC3)ccc21 0.884 µM
Cc1cc(-c2nnc3n2CCCCC3)c(C)n1-c1cccc(Cl)c1 0.558 µM
O=C(c1ccc2c(c1)ncn2-c1cccc(Cl)c1)N1CCCCC1 0.222 µM
Cc1cc(-c2nnc3n2CCCCC3)c(C)n1-c1cccc(C#N)c1 1.76 µM
